Sampled rows, rich in hits. Any-hit rate of the full collection: about 5.9%.
ATXN viability: reduces viability in counter-screen for ATXN expression inhibitors. S2 cells (HEK-293 line with an ATXN2-luciferase reporter) viability, CellTiter-Fluor protease fluorescence, 24 h. Potency, µM (highest dose often 56.7 µM), hits mostly cytotoxic. 400,000 compounds, 0.49% hits; note: nearly all actives have a fitted effect of over 40% in size
ATXN2 expr inh: inhibitors of ATXN2 expression; Potency, µM (doses to about 57 µM), for inactives: at the top dose activity change, negative = inhibition, hits mostly inhibitors; 360,000 compounds, 0.72% hits; AID 1745845; HEK-293 ATXN2-luciferase reporter, luminescence, 24 h; note: % is set by controls: 0 for no effect and ±100 for the full control effect; nearly all actives have a fitted effect of over 55% in size
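qHTS (up to 57 uM final) was run with 24 h compound exposure of reporter cells at 37 °C. Each well was multiplexed: SteadyGlo luminescence measured ATXN2-luciferase expression after a fluorogenic Gly-Phe-AFC viability readout (25 uM final).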
TGFb SMAD3 inh: TGF-b pathway inhibition. HepG2 CAGA-GFP TGF-b/SMAD3 reporter, GFP fluorescence, 18 h; TGF-beta stimulated, 500 pg/mL final. Potency, µM (highest dose often 46.1 µM), without a hit: top-dose activity, negative = inhibition, most hits filed as inhibitors. 410,000 compounds, 1.2% hits. AID 588855; note: % is set by controls: 0 for no effect and ±100 for the full control effect; nearly all actives have a fitted effect of over 65% in size
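HEPG2 CAGA-GFP cells (1000/well, DMEM with 1% FBS) were pre-incubated 2 h at 37 degrees C, given compound by pin tool, then stimulated with TGF-beta at 500 pg/mL final for 18 h before per-cell GFP fluorescence imaging.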
HepG2 tox: counter-screen for TGF-b inhibitors: cytotoxicity in HepG2 cells; 410,000 compounds, 0.76% hits; HepG2 CAGA-GFP viability, ATP luminescence, 18 h; Potency, µM (top dose mostly 46.1 µM), for inactives: at the top dose activity change, negative = cytotoxicity, usual class: cytotoxic; AID 588856
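CellTiter-Glo luminescence gave cytotoxicity after 18 hours at 37 degrees C. The cells were HepG2 CAGA-GFP in 1% FBS DMEM, stimulated with 500 pg/mL TGF-beta after compound addition. %Activity was normalised to no-cell wells (complete cell-killing) and DMSO (no toxicity), and curves were fitted and classified.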
KB-3-1 tox: kills parental KB-3-1 adenocarcinoma cells; KB-3-1 viability, CellTiter-Glo ATP luminescence, 72 h; AID 1347075; 400,000 compounds, 1.4% hits; Potency, µM (highest dose often 46.1 µM), usual class: cytotoxic; note: % is set by controls: 0 for no effect and ±100 for the full control effect; nearly all actives have a fitted effect of over 60% in size
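72 h, 37 °C compound treatment of KB-3-1 parental cells; CellTiter-Glo added, 10 min, luminescence read. Data corrected against DMSO-only plates and normalized before curve fitting.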
KB-V1 MDR tox: KB-V1 MDR subline cytotoxicity; Potency, µM (titrated, usually from 46.1 µM), actives largely listed as cytotoxic; AID 1347076; 400,000 compounds, 3.4% hits; KB-V1 MDR cells viability, CellTiter-Glo, 72 h; note: % is set by controls: 0 for no effect and ±100 for the full control effect; nearly all actives have a fitted effect of over 60% in size
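qHTS viability screen in drug-selected KB-V1 MDR cells: 72 h compound treatment at 37 degrees C, ATP luminescence end point.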
Active calls of the source: *; i = inactive; u = inconclusive; x = no result given; [ ] = remark or other dose. Calls come from the whole dose curve; as a rule, active = well fitted curve in the direction sought with a large enough effect; inconclusive = small, poorly fitted or top-dose-only effect, or another doubt; inactive = no such curve, though single readings can be large; an effect the other way counts as inactive or inconclusive. Potency is the fitted concentration of half-maximal effect.

SMILES	ATXN viability	ATXN2 expr inh	TGFb SMAD3 inh	HepG2 tox	KB-3-1 tox	KB-V1 MDR tox
CCC1NC(=O)c2cc3ccccc3cc2-n2c1nc1cc(F)ccc1c2=O (stereo not given)	i	-7%	9%	1%	i	u
O=C(NCC1CCCO1)C(c1cccs1)N(Cc1ccccc1Cl)C(=O)c1ccc(-c2ccccc2)[nH]1 (stereo not given)	i	-22%	u	3%	i	4.1µM*
Cc1cc(-c2nn(-c3ccccc3)cc2/C=C2\SC(N)=NC2=O)ccc1OC(C)C	u	-23%	u	-1%	u	16µM*
CCN(c1cccc(C)c1)S(=O)(=O)c1ccc2c(c1)CCCN2C(C)=O	i	-9%	0%	-8%	i	u
O=C(NCCCN1CCCCC1)c1[nH]c2ccccc2c1Sc1ccc(Cl)cc1	x	u	u	13µM*	i	i
COC(=O)c1c(C)oc2ccc(N(C(=O)c3ccncc3)S(=O)(=O)c3ccc(C)cc3)cc12	u	-20%	u	-30%	5.2µM*	1.6µM*
O=C(Cc1ccc2c(c1)OCO2)NN=Cc1ccc([N+](=O)[O-])o1	u	u	10µM*	-102%	i	23µM*
O=C(Nc1nnc(-c2ccncc2)s1)Nc1cccc2ccccc12	x	x	x	x	i	i
COc1ccc(CN=Cc2c(O)[nH]c3ccccc23)cc1	u	-11%[11.3 µM]	-26%	-27%	i	u
CCOc1ccccc1NC(=O)c1ccccc1-c1ccccc1	i	-15%	-14%	-10%	i	i
CCOC(CNC(=O)c1ccc2c(c1)nc(C)n2-c1cccc(F)c1)OCC	i	20%	u	1%	i	21µM*
CCc1noc(C)c1C(=O)Nc1nc(-c2ccc(OC)c(OC)c2)cs1	u	u	-14%	-9%	i	10µM*
COc1cc(OC)c(OC)cc1/C=N/Nc1nc2ccccc2[nH]1	i	x	-5%	-3%	i	i
Clc1cccc(CNc2ccn3nc(-c4ccc(OCCN5CCOCC5)cc4)cc3n2)c1	x	u	11µM*	-48%	u	u
CC(C)C(NC(=O)c1ccc2c(c1)OCO2)C(=O)N/N=C/c1cccs1 (stereo not given)	i	1%	-6%	6%	i	i
O=C(Nc1nc2ccccc2[nH]1)C1CCCO1 (stereo not given)	i	25%	0%	-25%	i	i
O=C(COc1ccc(F)cc1)Nc1ccc(S(=O)(=O)N(Cc2ccccc2)c2ccccc2)cc1	i	-16%	-5%	-3%	u	i
CNC(C)[C@@H]1CC[C@@H](N)[C@@H](O[C@H]2[C@H](O)[C@@H](O[C@H]3OC[C@](C)(O)[C@H](NC)[C@H]3O)[C@H](N)C[C@@H]2N)O1 (stereo not given in full)	i	x	x	x	x	x
C#CCOCCOCCOCCNc1nc(N2CCN(C(=O)CCCCCCCCCCNC(=O)[C@H](CCCCN)n3cc(C[C@@H](C)CC)nn3)CC2)nc(N2CCN(C(=O)CCCCCCCCCCNC(=O)[C@H](CCCN=C(N)N)n3cc(C[C@@H](C)CC)nn3)CC2)n1	x	-20%	13µM*	16µM*	i	i
O=S1(=O)CC(N2CCN(CC3CC3)CC2)CN1CCc1ccccc1 (stereo not given)	i	8%	-15%	-9%	i	i
O=C(c1[nH]c(C(F)(F)F)nc1-c1ccccc1)N1CCc2c([nH]c3ccccc23)C1	i	5%	-13%	-21%	5.8µM*	i
Cc1ccc(S(=O)(=O)c2c(N)n(Cc3ccco3)c3nc4ccccc4nc23)cc1C	i	-7%	u	-1%	u	23µM*
CC(=NNC(=S)Nc1cccc(Cl)c1)c1ccccn1	u	u	u	-48%	u	u
CCOC(=O)C1=C(COC(=O)c2ccc([N+](=O)[O-])s2)NC(=O)NC1C (stereo not given)	u	x	11µM*	-122%	i	u
Cc1ccc(C)c(CN2C(=O)c3ccccc3S(=O)c3ccc(C(=O)N4CCN(c5cccc(Cl)c5)CC4)cc32)c1 (stereo not given)	i	-1%	u	-26%	i	i
SMILES	ATXN viability	ATXN2 expr inh	TGFb SMAD3 inh	HepG2 tox	KB-3-1 tox	KB-V1 MDR tox
O=C(Nc1ccccc1N1CCCC1)C1CCN(S(=O)(=O)c2ccc(F)cc2)CC1	i	4%	-2%	1%	u	8.2µM*
Cc1ccc(N(C(=O)Cn2nnc(-c3ccccc3)n2)C(C(=O)NC2CCCCC2)c2ccccn2)cc1C (stereo not given)	i	-1%	-9%	-1%	i	1.2µM*
COc1cc(-c2nnc(NC(=O)CCS(=O)(=O)c3ccccc3)o2)cc(OC)c1OC	u	57%	11µM*	-40%	i	i
CCc1ccccc1NC(=O)Nc1nnc(N(C)Cc2ccccc2)s1	x	x	13µM*	-13%	i	i
CCOc1ccccc1NC(=O)C(NCCN(C)C)c1ccccc1 (stereo not given)	u	-8%	-3%	-2%	i	i
COc1ccc(-c2nc3scc(CCNC(=O)c4cccc(Br)c4)n3n2)cc1	18µM*	u	u	-21%	i	i
O=C(COc1ccccc1-c1ccccc1)N/N=C/c1ccc2ccccc2c1	u	u	7.1µM*	-55%	1.3µM*	u
Cc1ccc(CNC(=O)c2ccccc2NS(=O)(=O)c2ccc(Cl)nc2)cc1	u	-10%	16µM*	-34%	i	i
CCc1nc2n[nH]c(N)c2c2c1CCCC2	i	1%	23%	-19%	i	i
COCCNC(=O)c1cc2c(c(-c3cccc(-c4cc5ccccc5o4)c3)n1)[C@@H](CCO)N(S(=O)C(C)(C)C)C2 (stereo not given in full)	u	-14%	u	-21%	i	i
CC(C)CC1C(=O)N(Cc2cn(CCC3OCCCO3)nn2)CCS(=O)(=O)N1Cc1ccc(-c2ccncc2)cc1 (stereo not given)	i	-10%	2%	-26%	i	i
Cn1c(N2CCOCC2)nc2c1c(=O)n(Cc1ccc(Cl)cc1)c(=O)n2C	i	4%	23%	6%	i	23µM*
COc1cccc(C2C=C(c3ccc(C)c(C)c3)Nc3nnnn32)c1OC (stereo not given)	i	13%	-2%	-21%	4.1µM*	i

High-throughput results from PubChem.
